An excerpt weighted towards active compounds, which were near 12% of everything screened.
HCV inh: blocks hepatitis C virus; Potency, µM (doses to about 41.8 µM), for the others: top-dose activity change, negative = inhibition, usual class: inhibitors; actives 3.4% (n = 340,000); Huh7.5.1 HCVcc-Cre infection, luciferase reporter, 44 h; AID 651820; further: on the % scale 0 is the no-effect control and ±100 the full control effect
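Compounds are dispensed onto cells plated 4 h earlier at 1,000 per well, with HCVcc-Cre virus (about 0.5 moi) added next. Following 44 h of culture, luminescent signal is measured for 15 sec after 15 min with substrate at room temperature.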
NS1 inh: inhibitors of influenza NS1 protein function; Potency, µM (titrated, usually from 46.1 µM), inactives show top-dose activity, positive = more growth; actives 0.4% (n = 270,000); calls by dose curve; further: actives are rising curves; nearly all actives have a fitted effect of over 50% in size
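OD600 was taken as the measure of yeast growth restored by compound in an NS1-expressing S. cerevisiae strain. Cells had been washed out of glucose medium and diluted 1:100 into galactose -URA medium, pH 6.0.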
Pf growth 96h: inhibits malaria parasite growth, 96 h; Potency, µM (titrated, usually from 28.7 µM), inactives show at the top dose activity change, negative = inhibition, usual class: inhibitors; AID 504834; actives 6.9% (n = 320,000); P. falciparum luciferase reporter growth, 96 h; further: on the % scale 0 is the no-effect control and ±100 the full control effect
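P. falciparum expressing integrated firefly luciferase, in erythrocytes at 2% hematocrit, 0.05% parasitemia, incubated with compounds 96 h at 37 C, 5% CO2. Growth inhibition read as loss of luminescence; two-generation exposure targets delayed-death apicoplast inhibitors.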
SARS PLP yeast: SARS-CoV PLP inhibition in yeast; S. cerevisiae expressing SARS-CoV PLpro, growth rescue; Potency, µM (titrated, usually from 32.9 µM), for the others: at the highest dose activity, positive = growth rescue, hits mostly activators; actives 0.19% (n = 330,000); calls by dose curve; further: 0% is about no effect; nearly all actives have a fitted effect of over 55% in size
Pf growth 48h: P. falciparum growth inhibition at 48 hours (one generation) | P. falciparum luciferase growth in erythrocytes, 48 h | Potency, µM (doses to about 28.7 µM), for inactives: at the top dose activity change, negative = inhibition, usual class: inhibitors | actives 5.9% (n = 310,000); further: on the % scale 0 is the no-effect control and ±100 the full control effect
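First compound was added to culture medium, then infected red cells at 0.1% parasitemia and 2% hematocrit (final). After incubation at 37 C under 5% CO2, luciferase detection reagent was dispensed and light output recorded.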
AMA1 RON2 block: inhibitors of Plasmodium falciparum AMA1-RON2 interaction. AlphaScreen AMA1-biotinylated RON2 peptide binding. Potency, µM (highest dose often 58.2 µM), for inactives: at the highest dose activity change, negative = inhibition, most hits filed as inhibitors. actives 0.2% (n = 360,000);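 further: 0% = vehicle wells and -100% = peptide control; nearly all actives have a fitted effect of over 45% in size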
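AMA1 (3D7) with his tag at 25 nM final met compounds first, then biotinylated RON2 peptide at 25 nM; detection used donor plus acceptor beads, 10 µg/mL apiece, read by AlphaScreen after 30 min at room temperature.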
Starred values were filed as active, the others as inactive; ? = inconclusive; · = no result given; [ ] = remark or other dose. Unless noted, the call rests on the fitted dose curve; in most records, active means well fitted curve in the direction sought with a large enough effect; inconclusive means small, poorly fitted or top-dose-only effect, or another doubt; inactive means no such curve, though single readings can be large; an effect the other way counts as inactive or inconclusive. Potency means the concentration at half of the fitted maximal effect.

SMILES	HCV inh	NS1 inh	Pf growth 96h	SARS PLP yeast	Pf growth 48h	AMA1 RON2 block
Cc1cccc(N2CCN(C(=O)CCCn3c(=O)c4cccn4c4cccnc43)CC2)c1C	?	4.4%	11.7µM*	-14.0%	?	-2.5%
CCn1c(=O)cc(SCC(=O)N(C)Cc2ccccc2)c2ccccc21	-6.8%	0.1%	?	-7.1%	·	3.2%
C=CCN1CCN(C(CCC)c2nnnn2Cc2ccco2)CC1 (configuration not stated)	24.0%	·	?	-3.9%	9.3%	16.3%
CC12CCC(C(=O)Nc3nc4ccc(Br)cc4s3)(OC1=O)C2(C)C (configuration not stated)	-25.1%	4.1%	?	-0.8%	21.7%	-1.1%
N=C1SC(c2ccccc2)C(=O)N1c1ncc(Cc2ccccc2Cl)s1 (configuration not stated)	-17.9%	7.2%	?	4.5%	?	73.6%
Cc1c(CN(C)C)c2c(n1C)C(=O)c1ccc(Br)cc1-2	?	-4.7%	11.7µM*	-3.0%	?	3.7%
Cc1cc([N+](=O)[O-])ccc1NC(=O)Nc1ccc(F)cc1F	3.55µM*	-8.3%	1.3%	-0.2%	?	0.0%
CCOc1ccc(NC(=O)C23CC4CC(C2)CC(c2ccccc2)(C4)C3)cc1	?	?	1.85µM*	-3.4%	?	5.2%
FC(F)(F)c1ccc(C2[C@H]3CN(Cc4ccc(-c5ccccc5)cc4)[C@H](c4ccccc4)C34CC2(c2ccccc2)C4)cc1 (some centres not stated)	-1.6%[8.37 µM]	8.6%	-99.2%	-1.7%	?	-5.2%
COc1ccc(CCC(=O)Nc2nnc(C(C)(C)C)s2)cc1	6.8%	1.4%	?	-2.6%	19.3%	-2.1%
CCc1nnc(NS(=O)(=O)c2ccc(NCc3cc(Br)ccc3O)cc2)s1	18.1%	10.6%	37.8%	4.1%	4.9%	7.0%
O=C(O)c1ccc(S(=O)(=O)N[C@H](Cc2c[nH]c3ccccc23)C(=O)O)cc1	·	·	8.2%	-1.2%	13.2%	·
COc1cc(C(=O)Nc2nc3ccccc3s2)ccc1OCc1c(C)noc1C	?	-3.1%	?	-2.3%	11.7µM*	3.3%
CCCCOc1ccc(C(=O)N/N=C/c2ccc(OCCN3CCCCC3)c(OC)c2)cc1	?	20.9%	11.7µM*	-7.2%	11.7µM*	-12.8%
CCc1nccn1S(=O)(=O)c1ccc(OC)c(C)c1C	14.4%	4.3%	46.7%	3.0%	·	17.4%
O=c1oc2cc(Br)ccc2n1Cc1ccccc1	-5.6%	4.6%	47.8%	-0.9%	13.5%	1.9%
CCC(c1nnnn1C1CCCC1)N1CCN(c2cccc(OC)c2)CC1 (configuration not stated)	17.0%	-0.3%	27.3%	0.3%	11.7µM*	0.2%
O=C(Cn1cnc2c(nnn2Cc2ccc(F)cc2)c1=O)NCc1ccccc1	8.4%	9.7%	-26.1%	2.8%	9.28µM*	9.0%
O=C(CSc1nc2ccccc2n1CC(=O)N1CCOCC1)N1CCCC1	8.8%	6.5%[9.22 µM]	?	18.7%	11.1%	1.3%
O=C(CN1CCN(c2ccc(O)cc2)CC1)Nc1ccccc1C(=O)NCCc1ccccc1	12.6µM*	·	?	-2.1%	?	4.5%
COc1ccc(NC(=O)/C(=C/c2cccnc2)NC(=O)c2cccs2)cc1	7.9%	-5.4%	4.15µM*	-0.7%	-6.3%	2.7%
Cc1oc(-c2ccc(Cl)cc2)nc1CS(=O)CC(=O)NCCCN(C)C1CCCCC1 (configuration not stated)	10µM*	3.7%	47.4%	·	?	12.0%
Cc1ccc(S(=O)(=O)N2CCCCC2)cc1C(=O)NCCC1=CCCCC1	?	·	?	1.7%	?	-3.9%
CCCc1cc(=O)oc2cc(C)cc(OCC(=O)NCc3ccccn3)c12	-21.8%	-3.6%	2.62µM*	0.6%	?	-9.3%

Source: PubChem
